Laboratory results published in PubChem BioAssay (NCATS).
Calls of active or inactive are those of the source. Calls follow the shape of the dose curve; as a rule, active = well fitted inhibition curve with a large enough effect; inconclusive = small, poorly fitted or top-dose-only effect; inactive = flat fitted curve, though single readings scatter.

These compounds were tested against Luciferin 4-monooxygenase (Photinus pyralis) (UniProt P08659) (assay: Primary firefly luciferase (FLuc) qHTS assay for identification of artifact compounds. (AID 1845220; also: nearly all actives have a fitted effect of over 60% in size)). Details: purified firefly luciferase, luminescence, 5 min; series mostly up to 54.1 µM; activity change, negative = inhibition: at the top concentration.
Description: PI: Alexander Tropsha Ph.D.
UNC Eshelman School of Pharmacy
University of North Carolina, Chapel Hill, North Carolina
Hits from high-throughput screening (HTS) of chemical libraries are often false positives due to their interference with the assay detection technology. In response to this problem, we generated the largest publicly available library of chemical liabilities and developed a free webtool to predict HTS artifacts, both of which are described herein. More specifically, we generated, curated, and integrated HTS datasets for thiol reactivity, redox activity, and luciferase (firefly and nano) activity. Using these curated datasets, we developed and validated several Quantitative Structure-Interference Relationship (QSIR) models to predict nuisance behavior. […] These models were employed for virtual profiling of the National Center for Advancing Translational Science's (NCATS) in-house library, and 256 compounds for each assay were selected for the experimental validation of nuisance behavior. The BA for these external predictions ranged from 58 to 78% for compounds within the applicability domains of the models. […] The models developed in this study, along with aggregation models previously developed by our group (SCAM Detective) were implemented in "Liability Predictor," an online tool which may be used as part of chemical library design or for triaging HTS hits. Both the models and the curated datasets are publicly available at https://liability.mml.unc.edu/.
SEQUENCE No. (e.g., 1, 2, 3, etc.); […] (e.g., Cells, Incubation, Reagent, etc.); VALUE; DESCRIPTION.
1; Reagent; 3 uL; Luciferase substrate mixture.
2; Compounds and control; 16 nL; Kalypsis pin tool (Wako USA) equipped with a 1536-well pin head.
4; Reagent; 1 uL; Luciferase enzyme.
6; Detection; Luminescence, ViewLux microplate reader.
NOTES (numbers refer to Sequence numbers above)
1. 3 uL of luciferase substrate mixture containing D-luciferin and ATP (final concentrations of 10 uM and 10 uM, respectively) in assay buffer (10 mM Mg-acetate, 0.01% Tween-20, 0.05% bovine serum albumin, 50 mM Tris acetate, pH 7.6) was dispensed into all wells of a 1536-well assay plate (solid-bottom white plate; Greiner Bio One, Monroe, NC).
2. A Wako Pin-tool (Wako Automation, Richmond, VA) was used to transfer 16 nL of compounds (consisting of 7-plates in qHTS format, final concentration range 18.3 nM to 114 uM) or control PTC124 (final concentration range 1.22 nM to 40 uM).
3. 15 min. incubation at room temperature protected from light.
4. 1 uL of luciferase enzyme (final concentration 10 nM, Photinus pyralis luciferase) or buffer was dispensed for a final assay volume of 4 uL.
5. Plates were centrifuged (121xg, 15 seconds) and incubated for 5 minutes.
6. Samples were read for luminescence on a ViewLux CCD imager (PerkinElmer). Data were normalized to no-enzyme (0% activity) and no-inhibitor (DMSO; 100%) controls and the resulting percent inhibition data were fitted to a 4-parameter Hill equation using NCATS in-house software.

Row | Structure (SMILES) | activity change, negative = inhibition | outcome
1 | CC1OC(O[C@@H]2[C@@H](O)[C@H](OC(=O)[C@]34CCC(C)(C)C[C@H]3C3=CCC5[C@@]6(C)CC[C@H](O[C@@H]7O[C@H](C(=O)O)[C@@H](O)[C@H](O[C@@H]8OC[C@@H](O)[C@H](O)[C@H]8O)[C@H]7O[C@@H]7O[C@H](CO)[C@H](O)[C@H](O)[C@H]7O)[C@@](C)(C=O)C6CC[C@@]5(C)[C@]3(C)C[C@H]4O)O[C@H](C)[C@@H]2OC2OC(C)C(OC3OCC(O)C(O)C3O)C(O)C2O)C(O)C(O)C1O (stereo not given in full) | 1.64% [at 11.6 µM] (inactive) | 
2 | CCOC(=O)C(CCc1ccccc1)NC(C)C(=O)N1Cc2ccccc2CC1C(=O)O (stereo not given) |  | inactive
3 | CC(=O)O[C@@H]1[C@@H](O)[C@H](C)O[C@@H](O[C@H]2[C@@H]3C=CO[C@@H](O[C@@H]4O[C@H](CO)[C@@H](O)[C@H](O)[C@H]4OC(C)=O)[C@@H]3[C@@]3(CO)O[C@@H]23)[C@@H]1OC(=O)/C=C/c1ccc(O)cc1 |  | inactive [at 25.7 µM]
4 | OCC1=C[C@@H](O)[C@@H]2C=CO[C@@H](O[C@@H]3O[C@H](CO)[C@@H](O)[C@H](O)[C@H]3O)[C@H]12 | 1.61% (inactive) | 
5 | O=C(C1OC1/C=C/c1ccc2c(c1)OCO2)N1CCCCC1 (stereo not given) | 2.03% (inactive) | 
6 | Cc1c(C)c(NCC(=O)N(C)C2CCN(Cc3ccc(C(N)=O)cc3)CC2)c(C)c(C)c1N |  | inactive
7 | CC1=C2CC(O)(C(C)(C)O)C(O[C@@H]3O[C@H](CO)[C@@H](O)[C@H](O)[C@H]3O)CC(C)C2CC1=O (stereo not given in full) | -1.63% [at 25.7 µM] (inactive) | 
8 | C=C1CCC2[C@@](C)(C(=O)O)CCC[C@@]2(C)[C@@H]1CCc1ccoc1 (stereo not given in full) | -10.9% (inactive) | 
9 | C[C@@H]1CC[C@]2(C(=O)O)CC[C@]3(C)C(=CCC4[C@@]5(C)C[C@@H](O)[C@@H](O)C(C)(C)C5CC[C@]43C)C2[C@]1(C)O (stereo not given in full) | -0.825% [at 25.7 µM] (inactive) | 
10 | N#CN1CCC[C@@H](n2nc(-c3ccc(Oc4ccc(F)cc4F)cc3)c(C(N)=O)c2N)C1 |  | inactive
11 | COc1ccc(OC)c(C2C(C#N)=C(N)Oc3n[nH]c(-c4ccc5ccccc5c4)c32)c1 (stereo not given) |  | inactive
12 | O=C(OC(C(F)(F)F)C(F)(F)F)N1CCN(Cc2cccc(Oc3ccccc3)c2)CC1 |  | inactive
13 | C[C@@H]1C[C@@H](O)[C@@]23CO[C@]2(CO)CCC[C@@H]3[C@@]12C[C@@H](c1ccoc1)OC2=O |  | inactive
14 | COc1cc(/C=C/C(=O)O[C@H]2C[C@@H]3C(C(=O)O)=CO[C@@H](O[C@@H]4O[C@H](CO)[C@@H](O)[C@H](O)[C@H]4O)[C@@H]3[C@H]2C)ccc1O | 2.45% [at 25.7 µM] (inactive) | 
15 | CN1CCCC1Cc1c[nH]c2ccc(CCS(=O)(=O)c3ccccc3)cc12 (stereo not given) | 1.66% (inactive) | 
16 | CC(=O)OC1CCC2(C)C(CCC3(C)C2CC=C2C4CC(C)(C)CCC4(C)CCC23C)C1(C)C(=O)O (stereo not given) | 1.66% [at 25.7 µM] (inactive) | 
17 | Nc1ncnc2c1C(=O)N(c1ccc(C3CCC(CC(=O)O)CC3)cc1)CCO2 (stereo not given) |  | inactive
18 | O=C(O[C@H]1[C@H](Oc2ccc(O)cc2CO)O[C@H](CO)[C@@H](O)[C@@H]1O)c1ccccc1 | 1.05% [at 25.7 µM] (inactive) | 
19 | O=C(O)c1cc(O[C@@H]2O[C@H](CO)[C@@H](O)[C@H](O)[C@H]2O)ccc1O |  | inactive
20 | CC(C)=CCC/C(C)=C/CO[C@@H]1O[C@H](CO[C@@H]2O[C@@H](CO)[C@H](O)[C@H]2O)[C@@H](O)[C@H](O)[C@H]1O |  | inactive [at 25.7 µM]

Row | Structure (SMILES) | activity change, negative = inhibition | outcome
21 | O=C(/C=C/c1ccc(O)c(O)c1)O[C@H]1[C@@H]2C=CO[C@@H](O[C@@H]3O[C@H](CO)[C@@H](O)[C@H](O)[C@H]3O)[C@@H]2[C@@]2(CO)O[C@@H]12 | 1.71% [at 25.7 µM] (inactive) | 
22 | CC1(C)CC[C@]2(C(=O)O[C@@H]3O[C@H](CO)[C@@H](O)[C@H](O)[C@H]3O)CC[C@]3(C)C(=CCC4[C@@]5(C)CC[C@H](O[C@H]6O[C@H](CO)[C@@H](O)[C@H](O[C@@H]7O[C@H](CO)[C@@H](O)[C@H](O)[C@H]7O)[C@H]6O)C(C)(C)C5CC[C@]43C)[C@@H]2C1 (stereo not given in full) | 0.281% [at 11.6 µM] (inactive) | 
23 | C/C1=C\CC(C)(C)/C=C/C/C(C(=O)O)=C/CC1 | -14.7% (inactive) | 
24 | CC(C)(O)[C@@H]1CC[C@]2(CO)[C@@H](O)CC[C@](C)(O)[C@H]2[C@@H]1O[C@@H]1O[C@H](CO)[C@@H](O)[C@H](O)[C@H]1O | -5.56% [at 25.7 µM] (inactive) | 
25 | OC[C@@]1(O)CO[C@@H](OC[C@H]2O[C@@H](Oc3ccccc3)[C@H](O)[C@@H](O)[C@@H]2O)[C@@H]1O |  | inactive
26 | C/C=C(/C)C(=O)OC1C(OC(C)=O)C23C(O)OC4(CCC5C6(C)CCC(OC7OC(C(=O)O)C(O)C(OC8OC(CO)C(O)C(O)C8OC8OC(C)C(O)C(O)C8OC8OCC(O)C(O)C8O)C7OC7OC(CO)C(O)C(O)C7O)C(C)(C)C6CCC5(C)C4(C)CC2OC(C)=O)C3CC1(C)C (stereo not given) |  | inactive [at 11.6 µM]
27 | COc1ccccc1N1CCN(CCCCNC(=O)c2ccc(-c3cscn3)cc2)CC1 | -12.2% (inactive) | 
28 | C=CCc1ccc(O[C@@H]2O[C@H](CO)[C@@H](O)[C@H](O)[C@H]2O)c(O[C@@H]2O[C@H](CO)[C@@H](O)[C@H](O)[C@H]2O)c1 |  | inactive [at 25.7 µM]
29 | Cc1cc(CNC(=O)c2cc(C(=O)NCc3ccc(F)c(C)c3)ncn2)ccc1F | 2.85% (inactive) | 
30 | CC1(C)C2CC[C@@]34CC(CC[C@H]3[C@]2(C)CC[C@@H]1O[C@@H]1O[C@H](CO)[C@@H](O)[C@H](O)[C@H]1O)[C@](C)(O)C4 (stereo not given in full) | 4.6% [at 25.7 µM] (inactive) | 
31 | C=C(C)C(O)COc1ccc(CC(=O)O)cc1 (stereo not given) | -1.5% (inactive) | 
32 | CC(O)C1NC(=O)C2CCCN2C1=O (stereo not given) | 0.979% [at 86.2 µM] (inactive) | 
33 | CC(C)=C1CC2C(CCC2(C)O)C(C)(O)CC1=O (stereo not given) | 2.57% (inactive) | 
34 | CC(=O)c1ccc(O[C@@H]2OC[C@@H](O)[C@H](O)[C@H]2O[C@]2(CO)O[C@H](CO)[C@@H](O)[C@@H]2O)c(O)c1 | -0.714% [at 25.7 µM] (inactive) | 
35 | C[C@H]1/C=C/C=C/C=C/C=C/C=C/[C@@H](O)[C@H](C(=O)O)[C@H](O)C[C@H](O)CCC[C@H](O)C[C@H](O)C[C@H](O)[C@@H](C)C(=O)O[C@@H]1C | -1.54% [at 25.7 µM] (inactive) | 
36 | CC1=CCC(O)C2(C)CCC3C(C)C(=O)OC3C12 (stereo not given) | -10.3% (inactive) | 
37 | CCOC(=O)COc1ccc2c(c1)C[C@@H](NC[C@H](O)c1cccc(Cl)c1)CC2 | 3.63% (inactive) | 
38 | CC(C)C1NC(=O)C2CCCN2C1=O (stereo not given) |  | inactive
39 | CCOc1ccc(-c2nn3ncccc3c2-c2ccc(S(C)(=O)=O)cc2)cc1 |  | inactive
40 | C=C[C@H]1[C@H](O[C@@H]2O[C@H](CO)[C@@H](O)[C@H](OC(=O)/C=C/c3ccc(O)c(OC)c3)[C@H]2O)OC=C2C(=O)OCC[C@]21O |  | inactive [at 25.7 µM]
